“And” between values parts separate entries of the source, which are not always exact repeats. Equal values may be shown once. Records with an inconclusive call do not appear. The source holds several records for some structures; these can differ, active in one and inactive in another. The source made the active and inactive calls. Calls come from the whole dose curve; as a rule, active = well fitted curve in the direction sought with a large enough effect in the repeat runs; inconclusive = weak or mixed curves; inactive = no such curve, though single readings can be large; an effect the other way counts as inactive or inconclusive.

Experimental findings from PubChem BioAssay (Tox21) are described below.

A short description of experiment [1]: Human pregnane X receptor (PXR) small molecule agonists, qHTS cell viability counter screen (AID 1346977). Note: nearly all actives have a fitted effect of over 50% in size. Note: potency is the fitted concentration of half-maximal effect. The essentials: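 After a 5hr pre-incubation, PXR-Luc HepG2 cells received compounds plus positive control in DMSO and were kept 24hr at 37C. Cell viability was quantified by fluorescence from CellTiter-Fluor added for the final hour.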
Experiment [2] can be described thus: Caspase-3/7 induction in HepG2 cells by small molecules, qHTS assay (AID 1346978). Note: nearly all actives have a fitted effect of over 15% in size. Summed up:
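Wild-type HepG2 cells, 2,000/well, settled 5 hr at 37 C and 5% CO2, then compound-treated for 17 hr; caspase-3/7 activity read by luminescent Caspase-Glo 3/7 after 30 min at room temperature.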

Experiment [3] in a line: Caspase-3/7 induction in CHO-K1 cells by small molecules, qHTS cell viability counter screen (AID 1346979). Note: nearly all actives have a fitted effect of over 35% in size. Note: potency is the fitted concentration of half-maximal effect. Summed up:
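Multiplexed with Caspase-Glo 3/7 in CHO-K1 cells, this counter screen added CellTiter-Fluor after 16hr of compound exposure and recorded fluorescence 1hr later.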

Experiment [4] can be described thus: Caspase-3/7 induction in HepG2 cells by small molecules, qHTS cell viability counter screen (AID 1346981). Note: series mostly up to about 92 µM; nearly all actives have a fitted effect of over 30% in size. The essentials: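 Cell viability is measured as a cytotoxicity counter screen alongside the Caspase-Glo 3/7 readout in identical wells. Wild-type HepG2 cells are treated with test compounds for 16 hr at 37 C before CellTiter-Fluor addition and a 1-hr incubation.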

Experiment [5] addresses Nuclear receptor subfamily 1 group I member 2 (Rattus norvegicus) (UniProt Q9R1A7). Description: Rat pregnane X receptor (rPXR) activation by small molecules, qHTS assay (AID 1346983). Note: nearly all actives have a fitted effect of over 20% in size. Particulars: rPXR luciferase reporter cells, One-Glo luminescence, 24 h; stronger effect = higher value. Summed up: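 Cell-based rPXR activation assay: rPXR cells, 2,000 per well, rested 5hr at 37 C, then exposed to compounds in DMSO for 24 hr at 37 C. Luciferase activity read by One-Glo luminescence after 30 min at room temperature.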

The target of experiment [6] is Cytochrome P450 2D6 (Homo sapiens) (UniProt P10635). Description: Cytochrome P450 Family 2 Subfamily D Member 6 (CYP2D6) small molecule antagonists: luciferase reporter qHTS assay (AID 1671196). Note: nearly all actives have a fitted effect of over 50% in size. Note: potency is the fitted concentration of half-maximal effect. The essentials: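 Enzyme and proluciferin substrate were first combined with test chemical for 10 min at room temperature. Adding NADPH regeneration solution started a 1 h reaction, stopped with luciferin detection reagent and read by luminescence 20 min later.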
Sequence of Cytochrome P450 2D6 (Homo sapiens) (P10635 whole entry, looked up): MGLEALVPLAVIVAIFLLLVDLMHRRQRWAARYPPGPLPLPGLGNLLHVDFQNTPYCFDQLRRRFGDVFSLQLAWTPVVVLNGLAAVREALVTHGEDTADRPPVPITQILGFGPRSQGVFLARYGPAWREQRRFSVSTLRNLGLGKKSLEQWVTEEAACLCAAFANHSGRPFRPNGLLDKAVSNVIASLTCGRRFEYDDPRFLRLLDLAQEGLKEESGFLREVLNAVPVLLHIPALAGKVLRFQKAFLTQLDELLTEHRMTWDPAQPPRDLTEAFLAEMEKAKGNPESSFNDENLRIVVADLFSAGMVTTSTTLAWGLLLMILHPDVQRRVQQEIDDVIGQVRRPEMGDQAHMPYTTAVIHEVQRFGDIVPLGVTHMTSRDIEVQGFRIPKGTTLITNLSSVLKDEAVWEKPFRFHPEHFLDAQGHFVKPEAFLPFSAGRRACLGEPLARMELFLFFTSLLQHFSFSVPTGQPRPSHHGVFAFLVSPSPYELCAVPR

Experiment [7] deals with Cytochrome P450 2C9 (Homo sapiens) (UniProt P11712). Description: Cytochrome P450 Family 2 Subfamily C Member 9 (CYP2C9) small molecule antagonists: luciferase reporter qHTS assay (AID 1671198). Note: nearly all actives have a fitted effect of over 50% in size. Note: potency is the fitted concentration of half-maximal effect. The essentials: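 P450-Glo proluciferin substrate with CYP2C9 enzyme; 10 min RT preincubation, then NADPH regeneration 1 h at 37C; luciferin detection reagent 20 min RT, luminescence in relative luminescence units.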
Sequence of Cytochrome P450 2C9 (Homo sapiens) (P11712 whole entry, looked up): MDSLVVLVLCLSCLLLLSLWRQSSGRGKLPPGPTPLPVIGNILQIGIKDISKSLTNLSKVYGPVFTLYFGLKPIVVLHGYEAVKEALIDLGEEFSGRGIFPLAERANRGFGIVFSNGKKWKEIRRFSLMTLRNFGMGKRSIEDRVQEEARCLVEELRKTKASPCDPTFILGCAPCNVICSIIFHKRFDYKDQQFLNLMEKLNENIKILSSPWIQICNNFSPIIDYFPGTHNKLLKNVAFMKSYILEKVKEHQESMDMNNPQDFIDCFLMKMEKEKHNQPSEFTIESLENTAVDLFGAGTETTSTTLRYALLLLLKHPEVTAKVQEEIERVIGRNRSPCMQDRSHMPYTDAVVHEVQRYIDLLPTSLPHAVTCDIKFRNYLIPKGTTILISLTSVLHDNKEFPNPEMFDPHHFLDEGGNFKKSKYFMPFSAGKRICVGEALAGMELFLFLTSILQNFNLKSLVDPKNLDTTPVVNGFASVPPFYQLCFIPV

Experiment [8] deals with Cytochrome P450 1A2 (Homo sapiens) (UniProt P05177). Description: Cytochrome P450 Family 1 Subfamily A Member 2 (CYP1A2) small molecule antagonists: luciferase reporter qHTS assay (AID 1671199). Note: series mostly up to about 120 µM; nearly all actives have a fitted effect of over 50% in size. The essentials: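 Compounds were incubated with CYP1A2 and a luminogenic proluciferin substrate for 10 min at room temperature before the reaction was started with NADPH regeneration solution. After 1 h, detection reagent was added and light output, proportional to CYP activity, was recorded.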
Sequence of Cytochrome P450 1A2 (Homo sapiens) (P05177 whole entry, looked up): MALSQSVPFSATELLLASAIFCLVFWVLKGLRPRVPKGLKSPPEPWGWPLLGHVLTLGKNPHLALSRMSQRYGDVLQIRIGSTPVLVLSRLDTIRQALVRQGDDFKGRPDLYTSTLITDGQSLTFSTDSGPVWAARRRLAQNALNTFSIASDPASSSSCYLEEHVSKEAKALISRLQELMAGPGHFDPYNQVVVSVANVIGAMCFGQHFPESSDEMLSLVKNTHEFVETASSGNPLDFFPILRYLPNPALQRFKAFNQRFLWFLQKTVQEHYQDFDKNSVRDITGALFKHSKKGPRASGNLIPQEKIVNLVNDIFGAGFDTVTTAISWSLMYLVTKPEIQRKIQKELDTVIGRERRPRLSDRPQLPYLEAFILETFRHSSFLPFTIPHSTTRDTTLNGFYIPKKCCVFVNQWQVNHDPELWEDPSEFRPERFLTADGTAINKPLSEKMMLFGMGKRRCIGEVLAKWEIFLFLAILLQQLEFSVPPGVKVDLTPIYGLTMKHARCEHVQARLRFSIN

The target in experiment [9] is Voltage-gated inwardly rectifying potassium channel KCNH2 (Homo sapiens) (UniProt Q12809). Description: Human Ether-a-go-go-Related Gene (hERG) channel small molecule antagonists: fluorescence cell-based qHTS assay (AID 1671200). Note: nearly all actives have a fitted effect of over 50% in size. Note: potency is the fitted concentration of half-maximal effect. The essentials:
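Cell line hERG-U2OS; dye FluxOR II, 1 h RT dark; Tl+ stimulus; ex 480/em 540 nm, read each second for 2 min.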

Experiment [10] concerns the target Cytochrome P450 3A4 (Homo sapiens) (UniProt P08684). Description: Cytochrome P450 Family 3 Subfamily A Member 4 (CYP3A4) small molecule antagonists: luciferase reporter qHTS assay (AID 1671201). The essentials:
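Room-temperature assay throughout: 10 min compound–enzyme/substrate preincubation, 1 h reaction after NADPH regeneration solution, 20 min detection. Luciferin formed from proluciferin substrate is quantified by luminescence.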

For experiment [11], the target named is Nuclear receptor subfamily 1 group I member 2 (Homo sapiens) (UniProt O75469). Kind of experiment: Human pregnane X receptor (PXR) small molecule agonists, qHTS assay (AID 1346982). Note: nearly all actives have a fitted effect of over 35% in size. Note: potency is the fitted concentration of half-maximal effect. Summed up: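 Cells: HepG2 stably carrying PXR-Luc. Medium held 5% charcoal-stripped FBS. Compounds in DMSO added after 5 hr plating, incubated 24 hr, then luminescence quantified with ONE-Glo.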
Sequence of Nuclear receptor subfamily 1 group I member 2 (Homo sapiens) (O75469 whole entry, looked up): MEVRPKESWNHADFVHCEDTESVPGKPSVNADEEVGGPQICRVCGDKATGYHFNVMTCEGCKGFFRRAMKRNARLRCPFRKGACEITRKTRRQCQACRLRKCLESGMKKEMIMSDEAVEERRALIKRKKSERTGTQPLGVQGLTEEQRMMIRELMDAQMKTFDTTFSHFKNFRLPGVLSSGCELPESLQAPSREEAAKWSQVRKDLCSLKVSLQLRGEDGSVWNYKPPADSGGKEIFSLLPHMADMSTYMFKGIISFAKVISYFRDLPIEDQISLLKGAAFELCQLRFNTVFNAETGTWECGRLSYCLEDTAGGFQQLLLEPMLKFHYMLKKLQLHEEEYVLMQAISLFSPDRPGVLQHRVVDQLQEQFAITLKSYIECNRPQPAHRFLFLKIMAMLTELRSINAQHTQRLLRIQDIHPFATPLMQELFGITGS

The target of experiment [12] is Cytochrome P450 2C19 (Homo sapiens) (UniProt P33261). Kind of experiment: Cytochrome P450 Family 2 Subfamily C Member 19 (CYP2C19) small molecule antagonists: luciferase reporter qHTS assay (AID 1671197). Note: nearly all actives have a fitted effect of over 65% in size. Note: potency is the fitted concentration of half-maximal effect. The essentials: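 Light output is proportional to CYP2C19 activity: proluciferin substrate is converted to luciferin, then detected by a luciferin detection reagent that also stops the 1 h, 37C NADPH-driven reaction. Ketoconazole serves as positive control.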
Sequence of Cytochrome P450 2C19 (Homo sapiens) (P33261 whole entry, looked up): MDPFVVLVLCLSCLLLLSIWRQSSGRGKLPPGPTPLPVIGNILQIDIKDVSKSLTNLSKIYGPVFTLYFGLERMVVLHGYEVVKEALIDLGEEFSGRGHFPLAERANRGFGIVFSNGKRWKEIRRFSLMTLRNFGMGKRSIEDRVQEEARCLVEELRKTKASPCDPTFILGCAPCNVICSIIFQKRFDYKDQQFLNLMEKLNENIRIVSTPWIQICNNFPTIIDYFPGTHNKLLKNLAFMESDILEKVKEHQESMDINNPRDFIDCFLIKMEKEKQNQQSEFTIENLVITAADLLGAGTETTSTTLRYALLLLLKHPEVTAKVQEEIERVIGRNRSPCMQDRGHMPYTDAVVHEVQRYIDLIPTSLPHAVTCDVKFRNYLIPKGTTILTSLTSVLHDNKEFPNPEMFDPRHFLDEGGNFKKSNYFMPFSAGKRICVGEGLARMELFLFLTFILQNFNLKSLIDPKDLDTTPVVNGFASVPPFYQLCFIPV

Experiment [13] can be described thus: Caspase-3/7 induction in CHO-K1 cells by small molecules, qHTS assay (AID 1346980). Note: nearly all actives have a fitted effect of over 15% in size. Summed up: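 Wild-type CHO-K1 cells exposed to compounds for 17hr at 37 C, 5% CO2. Caspase-3/7 activity then measured by Caspase-Glo 3/7 luminescence after 30min at room temperature.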
% is set by controls: 0 for no effect and ±100 for the full control effect.

Sequence of Cytochrome P450 3A4 (Homo sapiens) (P08684 whole entry, looked up): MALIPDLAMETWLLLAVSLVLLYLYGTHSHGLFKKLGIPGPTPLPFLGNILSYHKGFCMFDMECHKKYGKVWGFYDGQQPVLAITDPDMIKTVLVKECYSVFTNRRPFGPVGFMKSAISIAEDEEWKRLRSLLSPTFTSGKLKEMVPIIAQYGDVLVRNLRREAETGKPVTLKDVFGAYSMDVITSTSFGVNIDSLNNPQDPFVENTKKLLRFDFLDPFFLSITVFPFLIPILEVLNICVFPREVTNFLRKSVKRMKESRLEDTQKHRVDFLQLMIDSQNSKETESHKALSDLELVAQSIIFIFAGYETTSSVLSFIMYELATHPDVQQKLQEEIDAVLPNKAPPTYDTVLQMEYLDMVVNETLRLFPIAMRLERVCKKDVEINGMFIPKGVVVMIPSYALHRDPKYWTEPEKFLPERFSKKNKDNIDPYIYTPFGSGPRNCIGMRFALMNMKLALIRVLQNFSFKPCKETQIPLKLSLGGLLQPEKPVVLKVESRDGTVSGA
Sequence of Voltage-gated inwardly rectifying potassium channel KCNH2 (Homo sapiens) (Q12809 whole entry, looked up): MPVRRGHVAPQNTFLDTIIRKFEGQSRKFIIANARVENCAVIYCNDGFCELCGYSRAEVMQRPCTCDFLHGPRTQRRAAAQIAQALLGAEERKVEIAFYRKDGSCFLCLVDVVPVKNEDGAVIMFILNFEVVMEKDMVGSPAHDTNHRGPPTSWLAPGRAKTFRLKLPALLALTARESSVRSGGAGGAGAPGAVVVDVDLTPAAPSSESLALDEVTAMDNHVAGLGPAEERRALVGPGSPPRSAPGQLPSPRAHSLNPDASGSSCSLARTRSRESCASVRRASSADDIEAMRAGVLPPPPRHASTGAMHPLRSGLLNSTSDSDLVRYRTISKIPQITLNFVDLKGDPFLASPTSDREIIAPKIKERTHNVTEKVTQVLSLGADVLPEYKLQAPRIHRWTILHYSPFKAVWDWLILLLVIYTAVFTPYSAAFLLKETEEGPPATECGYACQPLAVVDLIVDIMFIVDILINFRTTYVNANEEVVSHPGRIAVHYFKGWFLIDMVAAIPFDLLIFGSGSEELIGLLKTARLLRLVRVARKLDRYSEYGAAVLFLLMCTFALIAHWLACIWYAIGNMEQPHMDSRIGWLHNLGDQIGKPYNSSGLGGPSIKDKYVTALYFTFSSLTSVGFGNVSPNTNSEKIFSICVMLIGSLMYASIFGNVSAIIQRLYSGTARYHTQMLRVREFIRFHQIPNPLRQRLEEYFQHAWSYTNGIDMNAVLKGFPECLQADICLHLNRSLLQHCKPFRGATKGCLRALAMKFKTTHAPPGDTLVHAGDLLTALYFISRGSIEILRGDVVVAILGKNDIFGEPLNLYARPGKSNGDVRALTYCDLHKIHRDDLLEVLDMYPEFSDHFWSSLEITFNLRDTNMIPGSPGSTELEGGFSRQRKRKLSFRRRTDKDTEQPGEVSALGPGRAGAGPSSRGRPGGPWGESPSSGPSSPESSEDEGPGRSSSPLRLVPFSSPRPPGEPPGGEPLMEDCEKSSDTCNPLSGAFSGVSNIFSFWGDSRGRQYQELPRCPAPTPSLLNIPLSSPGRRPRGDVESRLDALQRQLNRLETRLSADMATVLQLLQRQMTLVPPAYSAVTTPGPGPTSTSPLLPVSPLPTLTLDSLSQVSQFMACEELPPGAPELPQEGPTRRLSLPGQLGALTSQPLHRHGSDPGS
Sequence of Nuclear receptor subfamily 1 group I member 2 (Rattus norvegicus) (Q9R1A7 whole entry, looked up): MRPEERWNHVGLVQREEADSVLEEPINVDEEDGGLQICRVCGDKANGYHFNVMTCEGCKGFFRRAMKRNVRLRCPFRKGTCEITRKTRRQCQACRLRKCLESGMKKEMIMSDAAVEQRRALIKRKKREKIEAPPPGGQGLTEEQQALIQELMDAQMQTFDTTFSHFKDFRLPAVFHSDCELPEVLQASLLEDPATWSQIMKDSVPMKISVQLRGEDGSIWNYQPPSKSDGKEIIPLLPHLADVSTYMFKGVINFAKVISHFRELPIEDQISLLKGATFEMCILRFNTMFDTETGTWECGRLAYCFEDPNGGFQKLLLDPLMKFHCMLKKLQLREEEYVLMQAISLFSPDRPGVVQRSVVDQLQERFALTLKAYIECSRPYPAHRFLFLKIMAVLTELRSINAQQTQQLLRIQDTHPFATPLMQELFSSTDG

For `Cc1cc(CC(=O)O)n(C)c1C(=O)c1ccc(Cl)cc1`, the Potency entry in experiment [1], in experiment [2], in [3], in [4], in experiment [6] and in experiment [7] was “inactive” each time. In addition, the Potency entry in experiment [8], in [9] and in [10] was “inactive” each time. Besides, the max activation in experiment [5] was -4.94% (inactive) and -11.5% (inactive).

Turning to `CCN(CC)CCNC(=O)c1ccc(N)cc1`, the Potency entry in [1], in experiment [2], in experiment [3], in experiment [4] and in experiment [9] was “inactive” each time.

As for `NC(=O)c1ncn([C@@H]2O[C@H](CO)[C@@H](O)[C@H]2O)n1`, the Potency result in [1], in [2], in experiment [3], in experiment [4], in [6] and in experiment [12] was “inactive” throughout. Further, the Potency entry in experiment [8], in experiment [9] and in experiment [10] was “inactive” throughout. Further, the Potency in [11] is 9.1 µM (active) and inactive.

As to `CC(C=O)Cc1ccc(C(C)(C)C)cc1` (stereo not drawn), the Potency entry in experiment [1], in [2], in experiment [3], in [4], in [11] and in experiment [6] was “inactive” throughout. Besides, the Potency entry in [12], in experiment [8], in experiment [9] and in experiment [10] was “inactive” in each case. For the same molecule, in [7], the Potency is 56.4 µM (active).

With `CN=C(NC#N)NCCSCc1nc[nH]c1C`, the Potency entry in [1], in [2], in experiment [3], in [4], in experiment [8] and in experiment [9] was “inactive” each time. Besides, the Potency in experiment [6] is 31.4 µM (active) and 15.5 µM (active); in experiment [12] it was 22.2 µM (active) and 34.7 µM (active); in experiment [7], 19.8 µM (active) and 15.5 µM (active).

Regarding `CC(=O)OCCC(C)C`, the Potency entry in [1], in experiment [2], in [3], in experiment [4], in [11] and in experiment [6] was “inactive” each time. The Potency result in experiment [7], in [8], in [9] and in experiment [10] was “inactive” each time. Moreover, in experiment [12], the Potency is 79.7 µM (active).

As for `CCCCC(CC)COC(=O)c1ccc(C(=O)OCC(CC)CCCC)cc1` (stereo not drawn), the Potency entry in experiment [1], in experiment [2], in experiment [3], in experiment [4], in experiment [11] and in experiment [6] was “inactive” in each case. Further, the Potency entry in experiment [12], in experiment [7], in [9] and in experiment [10] was “inactive” throughout.

As for `CCOC(=O)CC(=O)OCC`, the Potency result in [1], in experiment [2], in [3], in experiment [4], in experiment [11] and in experiment [6] was “inactive” throughout. For the same molecule, the Potency entry in experiment [12], in experiment [7], in experiment [8], in experiment [9] and in experiment [10] was “inactive” in each case.

For `O=C(NCC1CCCCN1)c1cc(OCC(F)(F)F)ccc1OCC(F)(F)F` (stereo not drawn), the Potency is 60 µM (active) in experiment [1]; 15.2 µM (active) and 9.52 µM (active) in experiment [9]. The Potency result in experiment [2], in experiment [3], in [13], in experiment [4], in experiment [12] and in [7] was “inactive” each time. For the same molecule, the Potency result in experiment [8] was “inactive”.

On to `NC1CCCCC1N` (stereo not drawn), for which the Potency result in experiment [1], in experiment [2], in experiment [3], in experiment [13], in experiment [4] and in [9] was “inactive” each time.

Consider `OCCOCCOCCOCCOCCO`, for which the Potency entry in [1], in [2], in experiment [13], in [4] and in experiment [9] was “inactive” throughout. Moreover, in experiment [3], the Potency was 15.7 µM (active) and inactive.
